Measured values taken from PubChem BioAssay (EPA / NIEHS).
Records with an inconclusive call do not appear. Where a structure was tested more than once in an assay, its records may differ in their call. Calls of active or inactive are those of the source. The calls were made as follows, unless noted: active = hit-call score of the fitted dose curve at least 0.9, where 1 is the maximum; inactive = score below 0.9.

Columns and labels:
[1] = biological target: human RAR-related Orphan Receptor beta (RORb), RORB (gene 6096) (UniProt Q92753); assay: ATG_RORb_TRANS: Attagene TRANS-FACTORIAL HepG2 Assay for human RAR-related Orphan Receptor beta (RORb) (AID 2283010; active = hit-call score of the fitted dose curve at least 0.9, where 1 is the maximum)
In short: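 HepG2 cells were transiently transfected with multiplexed GAL4-UAS reporter units expressing chimeric nuclear receptor–GAL4 proteins, then dosed for 24 h. Reporter mRNA was quantified by RT-PCR with fluorescent labelling and capillary electrophoresis; gain of signal was fitted relative to DMSO.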

[2] = read-out: E-selectin (Homo sapiens) (UniProt P16581); assay: BSK_3C_Eselectin: BioMAP Diversity Plus: 3C Assay for Eselectin Biomarker Activity (AID 2283015); conditions: primary human endothelial cells (HUVEC); actives raise or lower the signal;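 also: cell surface E-selectin protein quantified by ELISA 24 h after dosing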
In short: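 Primary human umbilical vein endothelial cells (3C system), read 24 h after compound addition; E-selectin measured by ELISA. Bidirectional curve fitting against DMSO baseline; cytotoxicity by parallel SRB total-protein staining.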

[3] = read-out: Interleukin-1 alpha (IL1a), IL1A (gene 3552); assay: BSK_BE3C_IL1a: BioMAP Diversity Plus: BE3C Assay for Interleukin-1 alpha (IL1a) Biomarker Activity (AID 2283016); conditions: primary human bronchial epithelial cells; actives raise or lower the signal
In short: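 Human primary bronchial epithelial cells (BE3C system) were dosed with compound and IL-1a measured by ELISA 24 h later. Activity was fitted bidirectionally against DMSO baseline; cytotoxicity was tracked in parallel cultures by SRB total-protein staining.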

[4] = read-out: Monocyte Chemoattractant Protein-1 (MCP1), CCL2 (gene 6347); assay: BSK_3C_MCP1: BioMAP Diversity Plus: 3C Assay for Monocyte Chemoattractant Protein-1 (MCP1) Biomarker Activity (AID 2283017); conditions: primary human endothelial cells (HUVEC); actives raise or lower the signal
In short: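 Human umbilical vein endothelial cells (3C system) exposed to chemicals for 24 h; MCP-1 quantified by ELISA against the DMSO baseline with bidirectional fitting, and parallel SRB staining used to assess cytotoxicity.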

[5] = read-out: Monocyte Chemoattractant Protein-1 (MCP1), CCL2 (gene 6347); assay: BSK_4H_MCP1: BioMAP Diversity Plus: 4H Assay for Monocyte Chemoattractant Protein-1 (MCP1) Biomarker Activity (AID 2283018); conditions: primary human endothelial cells (HUVEC); actives raise or lower the signal
In short: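 Human umbilical vein endothelial cells (4H system) dosed with chemical; MCP-1 measured by ELISA 24 h after dosing. Bidirectional curve fitting against DMSO negative control as baseline; parallel SRB total-protein staining tracks overt cytotoxicity.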

[6] = read-out: Interleukin-8 (IL8), CXCL8 (gene 3576); assay: BSK_3C_IL8: BioMAP Diversity Plus: 3C Assay for Interleukin-8 (IL8) Biomarker Activity (AID 2283020); conditions: primary human endothelial cells (HUVEC); actives raise or lower the signal
In short: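 Primary human umbilical vein endothelial cells (3C system) were exposed to test chemical for 24 h, then IL-8 was quantified by ELISA. Responses were fitted bidirectionally against DMSO vehicle as baseline.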

[7] = read-out: Monokine induced gamma interferon (MIG), CXCL9 (gene 4283); assay: BSK_3C_MIG: BioMAP Diversity Plus: 3C Assay for Monokine induced gamma interferon (MIG) Biomarker Activity (AID 2283021); conditions: primary human endothelial cells (HUVEC); actives raise or lower the signal
In short: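 Primary human umbilical vein endothelial cells in the 3C system were exposed to chemical for 24 h, after which MIG was quantified by ELISA. Activity was fitted bidirectionally against DMSO as negative control and baseline.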

[8] = biological target: human Vitamin D Receptor (VDR), VDR (gene 7421) (UniProt P11473); assay: ATG_VDR_TRANS: Attagene TRANS-FACTORIAL HepG2 Assay for human Vitamin D Receptor (VDR) (AID 2283022; active = hit-call score of the fitted dose curve at least 0.9, where 1 is the maximum)
In short: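 HepG2 cells were transiently transfected with GAL4-UAS reporter units and a chimeric VDR-Gal4 construct, then dosed for 24 hours. Reporter mRNA was quantified by RT-PCR, fluorescent labeling, HpaI digestion and capillary electrophoresis; gain of signal analysed vs DMSO.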

[9] = BSK_3C_SRB: Viability Assessment in the BioMAP Diversity Plus: 3C Assay (AID 2283023); conditions: primary human endothelial cells (HUVEC);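 also: fitted both ways against DMSO so a hit may be signal rise or drop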
In short: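 Human umbilical vein endothelial cells in the 3C system, treated 24 h. Total protein measured by 0.1% sulforhodamine B staining after 10% TCA fixation, read at 560 nm; bidirectional fit versus DMSO.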

[10] = read-out: Matrix Metallopeptidase 1 (MMP1), MMP1 (gene 4312); assay: BSK_BE3C_MMP1: BioMAP Diversity Plus: BE3C Assay for Matrix Metallopeptidase 1 (MMP1) Biomarker Activity (AID 2283024); conditions: primary human bronchial epithelial cells; actives raise or lower the signal
In short: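 Primary human bronchial epithelial cells were dosed with test chemicals, and MMP1 levels were measured by ELISA 24 h later. Data were fitted bidirectionally against DMSO as the negative control and activity baseline.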

[11] = read-out: Pselectin, SELP (gene 6403); assay: BSK_4H_Pselectin: BioMAP Diversity Plus: 4H Assay for Pselectin Biomarker Activity (AID 2283026); conditions: primary human endothelial cells (HUVEC); actives raise or lower the signal
In short: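 Primary human umbilical vein endothelial cells were exposed to test chemical for 24 h, then cell-surface P-selectin was quantified by ELISA. Activity was fitted bidirectionally against DMSO as negative control and baseline.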

[12] = BSK_4H_SRB: Viability Assessment in the BioMAP Diversity Plus: 4H Assay (AID 2283027); conditions: primary human endothelial cells (HUVEC);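 also: cells exposed to compound for 24 h before staining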
In short: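 Absorbance at 560 nm of SRB-stained total protein served as the viability read-out in confluent primary human umbilical vein endothelium 24 h after chemical treatment. Curves were fitted bidirectionally against DMSO as negative control.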

[13] = BSK_BE3C_SRB: Viability Assessment in the BioMAP Diversity Plus: BE3C Assay (AID 2283028); conditions: primary human bronchial epithelial cells
In short: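 Human bronchial epithelial primary cells in confluent culture, 24 h after chemical dosing; total protein by 0.1% SRB staining after 10% TCA fixation, read at 560 nm. Bidirectional fitting versus DMSO baseline.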

[14] = read-out: Thrombomodulin, THBD (gene 7056); assay: BSK_3C_Thrombomodulin: BioMAP Diversity Plus: 3C Assay for Thrombomodulin Biomarker Activity (AID 2283029); conditions: primary human endothelial cells (HUVEC); actives raise or lower the signal
In short: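 Primary human umbilical vein endothelial cells (3C system) were exposed to chemical for 24 h, then thrombomodulin levels were measured by ELISA. Activity was fitted bidirectionally against the DMSO negative control as baseline.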

[15] = biological target: Retinoic acid receptor RXR-alpha (Homo sapiens) (UniProt P19793); assay: ATG_RXRa_TRANS: Attagene TRANS-FACTORIAL HepG2 Assay for human Retinoid X Receptor alpha (RXRa) (AID 2283012; active = hit-call score of the fitted dose curve at least 0.9, where 1 is the maximum)
In short: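 HepG2 cells transiently transfected with multiplexed GAL4-UAS reporter units and chimeric NR-GAL4 fusions, dosed 24 h. Reporter mRNA measured by RT-PCR, FAM labelling, HpaI digestion and capillary electrophoresis; gain-of-signal fitted relative to DMSO baseline.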

[16] = biological target: human Thyroid Receptor alpha (THRa1), THRA (gene 7067) (UniProt P10827); assay: ATG_THRa1_TRANS: Attagene TRANS-FACTORIAL HepG2 Assay for human Thyroid Receptor alpha (THRa1) (AID 2283014; active = hit-call score of the fitted dose curve at least 0.9, where 1 is the maximum)
In short: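 HepG2 cells transiently transfected with chimeric NR-Gal4 and GAL4-UAS reporter units, dosed 24 h. Reporter mRNA quantified by RT-PCR, fluorescent labeling, HpaI digestion and capillary electrophoresis; gain-of-signal fit versus DMSO.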

[17] = BSK_3C_Vis: BioMAP Diversity Plus: 3C Assay for Morphology Visualization (AID 2283025); conditions: primary human endothelial cells (HUVEC);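 also: fitted both ways so gain or loss versus DMSO counts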
In short: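 Human umbilical vein endothelial cells in the 3C system were imaged by light microscopy 24 h after chemical dosing to record cell morphology. Activity was fitted bidirectionally against DMSO as negative control and baseline; the endpoint serves as a background control.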

[18] = read-out: Human Leukocyte Antigen - DR isotype (HLADR), HLA-DRA (gene 3122); assay: BSK_3C_HLADR: BioMAP Diversity Plus: 3C Assay for Human Leukocyte Antigen - DR isotype (HLADR) Biomarker Activity (AID 2283019); conditions: primary human endothelial cells (HUVEC); actives raise or lower the signal;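 also: ELISA of cell-surface HLA-DR on HUVEC 24 h after dosing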
In short: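 HUVEC monoculture, HLA-DR measured by ELISA 24 h after chemical dosing. Fitted bidirectionally against DMSO baseline; parallel SRB staining assessed cytotoxicity, with 3C proliferation read by SRB at 48 h.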

[19] = biological target: human RAR-related Orphan Receptor gamma (RORg), RORC (gene 6097) (UniProt P51449); assay: ATG_RORg_TRANS: Attagene TRANS-FACTORIAL HepG2 Assay for human RAR-related Orphan Receptor gamma (RORg) (AID 2283011; active = hit-call score of the fitted dose curve at least 0.9, where 1 is the maximum)
In short: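 HepG2 cells transiently transfected with GAL4-UAS reporter units and chimeric RORg-Gal4 construct; after 24 h chemical exposure, reporter mRNA measured by RT-PCR with fluorescent capillary electrophoresis, gain of signal fitted against DMSO.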

[20] = biological target: human Retinoid X Receptor beta (RXRb), RXRB (gene 6257) (UniProt P28702); assay: ATG_RXRb_TRANS: Attagene TRANS-FACTORIAL HepG2 Assay for human Retinoid X Receptor beta (RXRb) (AID 2283013; active = hit-call score of the fitted dose curve at least 0.9, where 1 is the maximum)
In short: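 HepG2 cells transiently transfected with multiplexed reporter units driven by GAL4-UAS and exogenous chimeric NR-Gal4 proteins; treated 24 h. Reporter mRNA measured by RT-PCR, 6-FAM labelling and capillary electrophoresis; gain-of-signal fitted versus DMSO baseline.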

Measured: AC50

Sequence of E-selectin (Homo sapiens) (P16581 whole entry, looked up): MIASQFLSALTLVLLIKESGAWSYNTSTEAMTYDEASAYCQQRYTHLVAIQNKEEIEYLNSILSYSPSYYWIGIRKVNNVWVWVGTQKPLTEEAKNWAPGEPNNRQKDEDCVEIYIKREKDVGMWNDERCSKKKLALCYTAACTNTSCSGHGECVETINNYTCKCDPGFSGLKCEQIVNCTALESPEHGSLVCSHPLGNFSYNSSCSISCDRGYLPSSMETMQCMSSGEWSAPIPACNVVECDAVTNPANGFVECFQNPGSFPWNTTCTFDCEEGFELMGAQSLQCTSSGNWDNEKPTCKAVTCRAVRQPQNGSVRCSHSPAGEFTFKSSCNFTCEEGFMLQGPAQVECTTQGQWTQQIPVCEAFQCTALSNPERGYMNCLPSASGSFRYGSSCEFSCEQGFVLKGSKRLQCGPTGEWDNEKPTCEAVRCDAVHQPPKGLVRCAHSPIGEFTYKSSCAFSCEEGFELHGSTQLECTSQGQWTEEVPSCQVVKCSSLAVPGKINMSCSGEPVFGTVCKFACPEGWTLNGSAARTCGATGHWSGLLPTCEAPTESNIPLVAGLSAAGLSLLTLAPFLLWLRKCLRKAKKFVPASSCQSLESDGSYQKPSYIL
Sequence of human Vitamin D Receptor (VDR), VDR (gene 7421) (P11473 whole entry, looked up, the tested form may be a part): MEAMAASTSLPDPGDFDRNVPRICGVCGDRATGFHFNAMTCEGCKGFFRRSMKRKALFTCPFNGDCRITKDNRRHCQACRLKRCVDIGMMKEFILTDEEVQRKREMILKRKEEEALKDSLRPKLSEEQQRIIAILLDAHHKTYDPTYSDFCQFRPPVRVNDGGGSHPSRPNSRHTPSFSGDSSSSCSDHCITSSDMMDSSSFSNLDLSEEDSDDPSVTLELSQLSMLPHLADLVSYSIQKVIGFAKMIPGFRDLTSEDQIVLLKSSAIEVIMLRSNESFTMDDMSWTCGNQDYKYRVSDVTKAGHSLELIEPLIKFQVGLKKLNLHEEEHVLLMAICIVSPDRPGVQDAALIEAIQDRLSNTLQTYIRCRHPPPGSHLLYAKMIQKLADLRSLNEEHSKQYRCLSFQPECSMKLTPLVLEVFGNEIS
Sequence of human RAR-related Orphan Receptor beta (RORb), RORB (gene 6096) (Q92753 whole entry, looked up, the tested form may be a part): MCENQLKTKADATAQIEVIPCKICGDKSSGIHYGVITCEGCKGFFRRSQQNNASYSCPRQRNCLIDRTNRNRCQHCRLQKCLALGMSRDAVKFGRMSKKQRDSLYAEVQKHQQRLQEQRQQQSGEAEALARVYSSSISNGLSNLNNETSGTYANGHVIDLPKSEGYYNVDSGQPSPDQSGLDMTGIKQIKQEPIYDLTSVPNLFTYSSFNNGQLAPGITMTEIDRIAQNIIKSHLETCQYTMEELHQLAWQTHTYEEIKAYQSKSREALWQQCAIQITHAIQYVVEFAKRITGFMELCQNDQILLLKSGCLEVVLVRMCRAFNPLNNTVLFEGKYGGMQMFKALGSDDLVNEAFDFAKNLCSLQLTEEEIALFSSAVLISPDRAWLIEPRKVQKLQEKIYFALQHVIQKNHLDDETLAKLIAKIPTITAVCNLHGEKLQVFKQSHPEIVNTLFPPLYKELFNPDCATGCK
Sequence of Retinoic acid receptor RXR-alpha (Homo sapiens) (P19793 whole entry, looked up, the tested form may be a part): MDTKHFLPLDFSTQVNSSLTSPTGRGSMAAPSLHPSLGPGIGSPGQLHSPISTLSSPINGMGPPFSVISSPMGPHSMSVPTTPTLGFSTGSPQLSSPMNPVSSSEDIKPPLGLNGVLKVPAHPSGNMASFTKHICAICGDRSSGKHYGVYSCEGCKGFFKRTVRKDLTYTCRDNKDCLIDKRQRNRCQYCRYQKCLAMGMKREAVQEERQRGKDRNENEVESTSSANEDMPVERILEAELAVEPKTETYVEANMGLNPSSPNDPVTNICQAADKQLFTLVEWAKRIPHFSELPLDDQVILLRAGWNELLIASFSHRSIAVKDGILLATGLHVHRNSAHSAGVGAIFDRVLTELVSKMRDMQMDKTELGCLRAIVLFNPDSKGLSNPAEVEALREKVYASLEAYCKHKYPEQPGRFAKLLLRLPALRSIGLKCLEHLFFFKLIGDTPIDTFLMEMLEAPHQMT
Sequence of human Thyroid Receptor alpha (THRa1), THRA (gene 7067) (P10827 whole entry, looked up, the tested form may be a part): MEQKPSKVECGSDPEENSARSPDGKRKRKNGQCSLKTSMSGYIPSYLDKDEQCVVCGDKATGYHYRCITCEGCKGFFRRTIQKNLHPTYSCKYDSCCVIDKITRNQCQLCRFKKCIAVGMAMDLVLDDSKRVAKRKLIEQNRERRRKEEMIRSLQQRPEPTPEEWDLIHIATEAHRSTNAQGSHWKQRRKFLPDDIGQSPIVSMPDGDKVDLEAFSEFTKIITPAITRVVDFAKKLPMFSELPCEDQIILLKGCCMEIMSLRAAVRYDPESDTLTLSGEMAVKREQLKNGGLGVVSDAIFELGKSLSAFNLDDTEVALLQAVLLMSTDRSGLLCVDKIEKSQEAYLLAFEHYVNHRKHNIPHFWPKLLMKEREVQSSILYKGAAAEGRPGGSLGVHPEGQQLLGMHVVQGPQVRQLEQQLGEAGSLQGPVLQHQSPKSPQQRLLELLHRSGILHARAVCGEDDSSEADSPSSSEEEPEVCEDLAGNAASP
Sequence of human Retinoid X Receptor beta (RXRb), RXRB (gene 6257) (P28702 whole entry, looked up, the tested form may be a part): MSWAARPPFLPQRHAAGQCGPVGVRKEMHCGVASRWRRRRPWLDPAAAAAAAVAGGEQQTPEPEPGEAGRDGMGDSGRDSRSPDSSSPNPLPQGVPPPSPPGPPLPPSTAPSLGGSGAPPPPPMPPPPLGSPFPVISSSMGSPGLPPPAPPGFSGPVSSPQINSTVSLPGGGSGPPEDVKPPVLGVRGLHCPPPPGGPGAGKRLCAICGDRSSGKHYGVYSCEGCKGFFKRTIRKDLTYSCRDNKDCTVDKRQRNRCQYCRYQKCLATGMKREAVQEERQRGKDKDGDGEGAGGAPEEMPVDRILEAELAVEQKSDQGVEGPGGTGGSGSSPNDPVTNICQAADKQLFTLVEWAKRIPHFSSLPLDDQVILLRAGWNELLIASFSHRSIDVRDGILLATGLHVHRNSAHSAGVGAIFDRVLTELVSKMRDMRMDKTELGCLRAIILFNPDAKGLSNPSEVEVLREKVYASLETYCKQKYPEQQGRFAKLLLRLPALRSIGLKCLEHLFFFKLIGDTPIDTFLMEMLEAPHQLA
Sequence of human RAR-related Orphan Receptor gamma (RORg), RORC (gene 6097) (P51449 whole entry, looked up, the tested form may be a part): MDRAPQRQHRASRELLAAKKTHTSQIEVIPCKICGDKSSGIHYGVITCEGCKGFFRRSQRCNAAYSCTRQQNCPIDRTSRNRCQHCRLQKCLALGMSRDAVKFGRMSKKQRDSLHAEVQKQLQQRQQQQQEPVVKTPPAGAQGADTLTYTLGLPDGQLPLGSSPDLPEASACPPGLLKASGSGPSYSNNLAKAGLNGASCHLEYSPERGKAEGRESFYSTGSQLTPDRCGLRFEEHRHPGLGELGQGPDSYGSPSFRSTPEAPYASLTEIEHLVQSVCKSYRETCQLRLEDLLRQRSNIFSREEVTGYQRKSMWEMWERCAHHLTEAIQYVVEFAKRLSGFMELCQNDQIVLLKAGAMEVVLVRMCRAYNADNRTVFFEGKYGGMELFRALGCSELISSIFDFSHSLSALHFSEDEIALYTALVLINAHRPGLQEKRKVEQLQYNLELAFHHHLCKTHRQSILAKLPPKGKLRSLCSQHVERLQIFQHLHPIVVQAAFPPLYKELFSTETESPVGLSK

CCCCC(CC)COP(=O)(O)OCC(CC)CCCC (stereo not drawn)
active: [9] 27.7 µM
inactive: [1] | [2] | [3] | [4] | [5] | [6] | [7] | [8] | [9] | [10] | [11] | [12] | [13] | [14]

O=C(C=Cc1ccccc1)OCC=Cc1ccccc1
inactive: [1] | [15] | [16] | [8]

CCCCCCCOC(=O)c1ccccc1C(=O)OCCCCCCC
not listed: [8] | [15] | [18] | [19] | [20]
inactive: all other assays above

O=C(O)C(F)(F)C(F)(F)OC(F)(F)F
not listed: [8] | [15] | [17] | [19] | [20]
inactive: all other assays above

NC(=O)C(F)(F)C(F)(F)C(F)(F)C(F)(F)F
active: [14] 38.8 µM
inactive: [1] | [2] | [3] | [4] | [5] | [7] | [8] | [9] | [10] | [11] | [12] | [13] | [14]

CC/C=C\CCOC(C)=O
inactive: [19] | [8]

OCC(F)(F)C(F)(F)C(F)(F)C(F)F
not listed: [6] | [16] | [17] | [18] | [19] | [20]
inactive: all other assays above

O=S(=O)(O)c1ccc2ccccc2c1
inactive: [1] | [15] | [16] | [8]

CNC(=S)NC
inactive: [1] | [20] | [16] | [8]

CCCCNc1ccccc1
not listed: [6] | [15] | [18] | [19]
inactive: all other assays above
